# Unmarked numbers belong to inactive results. Activity calls are given as the source filed them.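 How the source made its calls: active means luciferase signal above three times the same-plate solvent-only control wells; inactive means the rest.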
# Biological target: Mitogen-activated protein kinase 7 (Homo sapiens) (UniProt Q13164)
# Assay: ERK5 transactivation activators in reporter cells, primary screen, cell-based, HTS (AID 1508626);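 further: luciferase driven by Gal4-ERK5 fusion binding five Gal4 sites before minimal TATA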
# Details: HeLa Gal4-ERK5 transactivation, 18 h, at 5 µM, stronger effect = higher value
# Chain of Mitogen-activated protein kinase 7 (Homo sapiens) (Q13164 whole entry, looked up, the tested form may be a part): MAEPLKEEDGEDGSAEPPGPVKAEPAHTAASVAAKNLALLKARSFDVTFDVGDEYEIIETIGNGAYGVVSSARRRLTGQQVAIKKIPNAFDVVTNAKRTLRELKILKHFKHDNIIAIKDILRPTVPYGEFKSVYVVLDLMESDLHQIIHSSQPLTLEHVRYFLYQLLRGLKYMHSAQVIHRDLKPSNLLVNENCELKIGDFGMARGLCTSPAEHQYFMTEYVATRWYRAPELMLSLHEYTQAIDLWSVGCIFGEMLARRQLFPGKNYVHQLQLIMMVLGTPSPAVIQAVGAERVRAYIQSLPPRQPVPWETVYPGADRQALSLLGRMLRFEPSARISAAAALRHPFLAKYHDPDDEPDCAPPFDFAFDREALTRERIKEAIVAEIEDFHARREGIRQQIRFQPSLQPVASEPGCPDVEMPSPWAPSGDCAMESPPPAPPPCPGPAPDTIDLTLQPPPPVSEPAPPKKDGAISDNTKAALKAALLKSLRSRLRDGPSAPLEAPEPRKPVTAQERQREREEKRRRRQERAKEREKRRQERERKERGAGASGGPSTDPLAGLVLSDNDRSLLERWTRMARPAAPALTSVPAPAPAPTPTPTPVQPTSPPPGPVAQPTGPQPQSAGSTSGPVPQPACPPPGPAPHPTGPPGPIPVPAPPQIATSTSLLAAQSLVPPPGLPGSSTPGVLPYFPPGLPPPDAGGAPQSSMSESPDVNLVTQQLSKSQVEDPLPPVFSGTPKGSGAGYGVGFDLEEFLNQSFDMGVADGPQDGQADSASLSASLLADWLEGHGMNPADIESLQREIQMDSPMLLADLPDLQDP
row,SMILES,luciferase signal
1,COc1ccc(-c2cc(=O)c3c(O)c(OC)c(OC)c(OC)c3o2)cc1,120 AU
2,O=c1cc(-c2cccc(O)c2)oc2ccc(O)cc12,124 AU
3,CC[C@H](/C=C/[C@@H](C)[C@H]1CC[C@H]2[C@@H]3CCC4=CC(=O)CC[C@]4(C)[C@H]3CC[C@]12C)C(C)C,56 AU
4,C/C=C(/C)C(=O)O[C@H]1[C@H](OC(C)=O)[C@]2(CO)[C@H](O)C[C@]3(C)C(=CC[C@@H]4[C@@]5(C)CC[C@H](O[C@@H]6O[C@H](C(=O)O)[C@@H](O[C@@H]7O[C@H](CO)[C@@H](O)[C@H](O)[C@H]7O)[C@H](O)[C@H]6O[C@@H]6O[C@H](CO)[C@@H](O)[C@H](O)[C@H]6O)[C@](C)(CO)[C@@H]5CC[C@]43C)[C@@H]2CC1(C)C,276 AU
5,C=CCCCCCCCCCCCC(O)CC(O)CO (stereo not given),220 AU (active)
6,OC[C@H]1O[C@H]([S-])[C@H](O)[C@@H](O)[C@@H]1O.[Au+],68 AU
7,CC1(C)C[C@@H]2/C(CO)=C\C=C/[C@@](C)(O)CC[C@]21O,64 AU
8,CC(C)CCC[C@@H](C)[C@H]1CC[C@H]2[C@@H]3C(=O)C=C4C[C@@H](O)CC[C@]4(C)[C@H]3CC[C@]12C,80 AU
9,C=C1CC[C@@]2(OC1)O[C@H]1C[C@H]3[C@@H]4CC=C5C[C@@H](O)C[C@@H](O)[C@]5(C)[C@H]4CC[C@]3(C)[C@H]1[C@@H]2C,84 AU
10,C=CCCCCCCCCCCCC(O)CC(O)COC(C)=O (stereo not given),48 AU

# From PubChem BioAssay
